According to PubChem BioAssay AID1159580 (chemical genetic matrix, 2015):
Out of some 5,500 compounds screened, about 2,000 (36%) were called active. Roughly 18% stayed inconclusive and do not appear here. Cut-off read from the data, not from the text of the source: active = normalized growth mostly below about 0.91 (no sharp cut-off); inconclusive = no clear call, values can overlap the other calls; inactive = mostly above about 0.92. Some of the results follow.

Assay: chemical genetic growth profiling, strain panel (AID 1159580);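 note: tested at 20 µM; growth read once vehicle control cultures reached saturation at 30 °C; 1 = growth at the plate median or of vehicle wells; lower values mean less growth of the strain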
Details: growth OD

Measured: normalized growth

CC(CN1c2ccccc2Sc2cccnc21)N(C)C (stereo not given)
inactive: S. cerevisiae deletion strains, locus YAL013W, strain DEP1, stronger effect = lower value 1.02 | S. cerevisiae deletion strains, locus YBR021W, strain FUR4, stronger effect = lower value 0.987 | S. cerevisiae deletion strains, locus YBR229C, strain ROT2, stronger effect = lower value 1.02 | S. cerevisiae deletion strains, locus YCL029C, strain bik1, stronger effect = lower value 0.988 | S. cerevisiae deletion strains, locus YDL035C, strain GPR1, stronger effect = lower value 1.02 | S. cerevisiae deletion strains, locus YDL074C, strain BRE1, stronger effect = lower value 1.04 | S. cerevisiae deletion strains, locus YDL101C, strain DUN1, stronger effect = lower value 1.03 | S. cerevisiae deletion strains, locus YDL134C, strain PPH21, stronger effect = lower value 1.01 | S. cerevisiae deletion strains, locus YDL192W, strain arf1, stronger effect = lower value 0.993 | S. cerevisiae deletion strains, locus YDR101C, strain arx1, stronger effect = lower value 0.979 | S. cerevisiae deletion strains, locus YDR150W, strain NUM1, stronger effect = lower value 1.02 | S. cerevisiae deletion strains, locus YDR162C, strain NBP2, stronger effect = lower value 1.04 | S. cerevisiae deletion strains, locus YDR318W, strain mcm21, stronger effect = lower value 0.983 | S. cerevisiae deletion strains, locus YDR388W, stronger effect = lower value 0.994 | S. cerevisiae deletion strains, locus YDR502C, strain sam2, stronger effect = lower value 1.01 | S. cerevisiae deletion strains, locus YEL061C, strain CIN8, stronger effect = lower value 1.02 | S. cerevisiae deletion strains, locus YER110C, stronger effect = lower value 0.978 | S. cerevisiae deletion strains, locus YER155C, strain BEM2, stronger effect = lower value 1.01 | S. cerevisiae deletion strains, locus YER167W, strain BCK2, stronger effect = lower value 1.02 | S. cerevisiae deletion strains, locus YGL078C, strain dbp3, stronger effect = lower value 0.988 | S. cerevisiae deletion strains, locus YGL086W, strain mad1, stronger effect = lower value 0.992 | S. cerevisiae deletion strains, locus YGL248W, strain PDE1, stronger effect = lower value 1.02 | S. cerevisiae deletion strains, locus YGR078C, strain PAC10, stronger effect = lower value 1.02 | S. cerevisiae deletion strains, locus YGR135W, strain pre9, stronger effect = lower value 1.01 | S. cerevisiae deletion strains, locus YGR229C, strain SMI1, stronger effect = lower value 1.05 | S. cerevisiae deletion strains, locus YGR252W, strain gcn5, stronger effect = lower value 0.956 | S. cerevisiae deletion strains, locus YHR030C, strain SLT2, stronger effect = lower value 1.01 | S. cerevisiae deletion strains, locus YHR079C, strain IRE1 (second series), stronger effect = lower value 0.999 | S. cerevisiae deletion strains, locus YHR094C, strain hxt1, stronger effect = lower value 1 | S. cerevisiae deletion strains, locus YHR129C, strain ARP1, stronger effect = lower value 1 | S. cerevisiae deletion strains, locus YHR200W, strain rpn10, stronger effect = lower value 0.995 | S. cerevisiae deletion strains, locus YIL066C, strain RNR3, stronger effect = lower value 1.01 | S. cerevisiae deletion strains, locus YIL073C, strain SPO22, stronger effect = lower value 0.999 | S. cerevisiae deletion strains, locus YIL125W, strain kgd1, stronger effect = lower value 0.999 | S. cerevisiae deletion strains, locus YIR030C, strain dcg1, stronger effect = lower value 0.992 | S. cerevisiae deletion strains, locus YJL095W, strain BCK1, stronger effect = lower value 1.01 | S. cerevisiae deletion strains, locus YJL134W, strain LCB3, stronger effect = lower value 1.05 | S. cerevisiae deletion strains, locus YJL168C, strain set2, stronger effect = lower value 0.998 | S. cerevisiae deletion strains, locus YJL187C, strain SWE1 (second series), stronger effect = lower value 1.02 | S. cerevisiae deletion strains, locus YJR043C, strain POL32, stronger effect = lower value 1.01 | S. cerevisiae deletion strains, locus YJR075W, strain HOC1, stronger effect = lower value 1.02 | S. cerevisiae deletion strains, locus YKL009W, strain mrt4, stronger effect = lower value 1 | S. cerevisiae deletion strains, locus YKL068W, stronger effect = lower value 1 | S. cerevisiae deletion strains, locus YKL085W, strain MDH1 (second series), stronger effect = lower value 0.995 | S. cerevisiae deletion strains, locus YKL085W, strain MDH1, stronger effect = lower value 0.995 | S. cerevisiae deletion strains, locus YKL190W, strain CNB1, stronger effect = lower value 1.03 | S. cerevisiae deletion strains, locus YKR001C, strain vps1, stronger effect = lower value 0.999 | S. cerevisiae deletion strains, locus YLR039C, strain RIC1, stronger effect = lower value 1.06 | S. cerevisiae deletion strains, locus YLR058C, strain SHM2, stronger effect = lower value 1.01 | S. cerevisiae deletion strains, locus YLR102C, strain apc9, stronger effect = lower value 0.991 | S. cerevisiae deletion strains, locus YLR262C, strain YPT6, stronger effect = lower value 1.15 | S. cerevisiae deletion strains, locus YLR268W, strain sec22, stronger effect = lower value 0.998 | S. cerevisiae deletion strains, locus YLR330W, strain CHS5, stronger effect = lower value 1.01 | S. cerevisiae deletion strains, locus YLR342W, strain FKS1 (second series), stronger effect = lower value 1.03 | S. cerevisiae deletion strains, locus YLR371W, strain rom2, stronger effect = lower value 0.995 | S. cerevisiae deletion strains, locus YLR418C, strain cdc73, stronger effect = lower value 1.04 | S. cerevisiae deletion strains, locus YML016C, strain PPZ1, stronger effect = lower value 1.02 | S. cerevisiae deletion strains, locus YML032C, strain rad52, stronger effect = lower value 0.989 | S. cerevisiae deletion strains, locus YML124C, strain tub3, stronger effect = lower value 0.998 | S. cerevisiae deletion strains, locus YMR078C, strain ctf18, stronger effect = lower value 0.999 | S. cerevisiae deletion strains, locus YMR223W, strain ubp8, stronger effect = lower value 0.995 | S. cerevisiae deletion strains, locus YMR263W, strain SAP30, stronger effect = lower value 1.03 | S. cerevisiae deletion strains, locus YMR307W, strain GAS1, stronger effect = lower value 1.06 | S. cerevisiae deletion strains, locus YNL067W, strain RPL9B, stronger effect = lower value 1.02 | S. cerevisiae deletion strains, locus YNL128W, strain TEP1, stronger effect = lower value 1.02 | S. cerevisiae deletion strains, locus YNL153C, strain GIM3, stronger effect = lower value 1.03 | S. cerevisiae deletion strains, locus YNL233W, strain BNI4, stronger effect = lower value 1.01 | S. cerevisiae deletion strains, locus YNL250W, strain rad50, stronger effect = lower value 0.992 | S. cerevisiae deletion strains, locus YNL271C, strain bni1, stronger effect = lower value 1.01 | S. cerevisiae deletion strains, locus YNL298W, strain CLA4, stronger effect = lower value 0.988 | S. cerevisiae deletion strains, locus YNL307C, strain MCK1, stronger effect = lower value 0.991 | S. cerevisiae deletion strains, locus YNL322C, strain KRE1, stronger effect = lower value 1.01 | S. cerevisiae deletion strains, locus YNR052C, strain pop2, stronger effect = lower value 0.994 | S. cerevisiae deletion strains, locus YOL006C, strain TOP1, stronger effect = lower value 1.03 | S. cerevisiae deletion strains, locus YOL012C, strain htz1 0.957 | S. cerevisiae deletion strains, locus YOL147C, strain pex11, stronger effect = lower value 0.991 | S. cerevisiae deletion strains, locus YOR061W, strain CKA2, stronger effect = lower value 1.02 | S. cerevisiae deletion strains, locus YOR069W, strain VPS5, stronger effect = lower value 1 | S. cerevisiae deletion strains, locus YOR136W, strain idh2, stronger effect = lower value 0.979 | S. cerevisiae deletion strains, locus YOR144C, strain elg1, stronger effect = lower value 0.999 | S. cerevisiae deletion strains, locus YOR184W, strain ser1, stronger effect = lower value 0.985 | S. cerevisiae deletion strains, locus YOR316C, strain cot1, stronger effect = lower value 0.997 | S. cerevisiae deletion strains, locus YPL055C, strain LGE1, stronger effect = lower value 1.04 | S. cerevisiae deletion strains, locus YPL241C, strain CIN2, stronger effect = lower value 1 | S. cerevisiae deletion strains, locus YPR119W, strain clb2, stronger effect = lower value 0.995 | S. cerevisiae deletion strains, locus YPR141C, strain kar3, stronger effect = lower value 0.997 | S. cerevisiae deletion strains, locus YPR163C, strain tif3, stronger effect = lower value 1 | S. cerevisiae deletion strains, locus YPR167C, strain met16, stronger effect = lower value 1 | S. cerevisiae deletion strains, strain wtn01, stronger effect = lower value 1.01 | S. cerevisiae strains, strain wild type, stronger effect = lower value 1.01
